# According to the supplement of paper PMC6805474:
# Tests used:
# [1] = tested on: Schistosoma mansoni schistosomula (NMRI); assay: phenotypic severity score (0-4); higher = more antischistosomal effect, active = 2 or more; details: 10 µM
# [2] = tested on: Schistosoma mansoni schistosomula (Liberian); assay: drug effect (1 - score/DMSO control score) (fraction); higher = more antischistosomal effect, active = 0.5 or more; extreme values may be limits of the assay; details: 10 µM
# How it was run: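 Liberian-strain Schistosoma mansoni schistosomula, mechanically transformed from cercariae and pre-incubated at least 12 h, were exposed in duplicate (50 per well, flat-bottom 96-well plates) to 10 µM compound in Medium 199 with 5% FCS at 37 °C, 5% CO2, with 0.1% DMSO control wells. Wells were scored visually (10×) at 24, 48 and 72 h on a quarter-point scale from 3 (normal) to 0 (dead). Drug effect was derived from the mean test-well score relative to the mean DMSO-control score. Negative values were set to zero, and plates were valid only if control wells averaged at least 2.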
# 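Wherever phenotypic severity score (0-4) is given: visual microscopic scoring of shape, motility and density changes versus 0.5% DMSO solvent controls, one point per descriptor, degeneracy or death scored 4, mean of duplicate wells.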
SMILES,phenotypic severity score ([1]; 24 h),phenotypic severity score ([1]; 48 h),phenotypic severity score ([1]; 72 h),drug effect ([2]; 24 h),drug effect ([2]; 48 h),drug effect ([2]; 72 h)
N=C(N)Nc1ccc(-c2ccc(-c3ccc(N=C(N)N)c(Cl)c3)o2)cc1Cl,0 (inactive),0 (inactive),0 (inactive),< 0 (inactive),< 0 (inactive),0.0625 (inactive)
Nc1ncnc2c1ncn2C[C@@H](O)[C@@H](O)C(=O)O,0 (inactive),0 (inactive),0 (inactive),0.1 (inactive),0.189 (inactive),0.222 (inactive)
COc1ccc2nccc(NC(=O)C3CCN(CCc4ccc(Cl)cc4)CC3)c2n1,0 (inactive),0 (inactive),0 (inactive),0.05 (inactive),0.0556 (inactive),0.111 (inactive)
CS(=O)(=O)c1cccc(-c2cnc3[nH]cc(-c4ccc(CCC(=O)O)cc4)c3c2)c1,0 (inactive),0 (inactive),0 (inactive),0.227 (inactive),0.6 (active),0.455 (inactive)
O=C(NCc1cc(Cl)cc(Cl)c1)c1c(C(F)(F)F)nc2ccccn12,0 (inactive),1 (inactive),0 (inactive),0.158 (inactive),0.333 (inactive),0.312 (inactive)
COc1cc2ncnc(NC3CCN(Cc4ccccc4)CC3)c2cc1OC,0 (inactive),0 (inactive),0 (inactive),0.1 (inactive),0.135 (inactive),0.0556 (inactive)
Cc1ccc(Oc2ccc(NC(=O)CNc3ccccc3N3CCCC3=O)cc2)cc1,2 (active),2 (active),0 (inactive),0.2 (inactive),0.333 (inactive),0.556 (active)
Cc1nc(-c2ccccn2)nc(NCCc2ccc(S(C)(=O)=O)cc2)c1Cl,0 (inactive),4 (active),4 (active),0.135 (inactive),0.167 (inactive),0.5 (active)
CC(C)(C)C(=O)N(CCCCCCN1C[C@H](O)[C@@H](O)[C@H](O)[C@H]1CO)C1CCCCCC1,0 (inactive),2 (active),4 (active),0.25 (inactive),0.556 (active),1 (active)
COc1cc(C2=NCCN2)ccc1-c1cn(-c2cccc(C3=NCCN3)c2)nn1,1 (inactive),0 (inactive),0 (inactive),0.25 (inactive),0.297 (inactive),0.394 (inactive)
COc1ccc(-c2cnc3cnc(-c4cccc(OC(C)C)c4)cn23)cc1,2 (active),4 (active),4 (active),0.0455 (inactive),< 0 (inactive),0.105 (inactive)
O=C(CN1CCOCC1)Nc1ccc2ncnc(Nc3ccc(OCc4cccc(F)c4)c(Cl)c3)c2c1,0 (inactive),0 (inactive),0 (inactive),0.3 (inactive),0.25 (inactive),0.222 (inactive)
CCOc1ccc2cc(-c3nn(C(C)(C)C)c(N)c3C(N)=O)cnc2c1,0 (inactive),0 (inactive),0 (inactive),0.2 (inactive),0.243 (inactive),0.389 (inactive)
N#Cc1ccc(-c2cnc(N)c(-c3ccc(C(N)=O)cc3)n2)cc1,2 (active),2 (active),4 (active),0.027 (inactive),0.333 (inactive),0.5 (active)
O=C(Nc1nc(-c2ccccn2)cs1)c1cncn1-c1ccccc1,0 (inactive),0 (inactive),0 (inactive),0.0909 (inactive),0.15 (inactive),0.236 (inactive)
O=C(Nc1ccc(N2CCNCC2)nc1)c1oc(-c2ccccc2)nc1C(F)(F)F,0 (inactive),0 (inactive),0 (inactive),0.0811 (inactive),0.389 (inactive),0.625 (active)
Cc1cc(Nc2ccncc2)n2nc(C)c(-c3ccccc3Cl)c2n1,0 (inactive),0 (inactive),0 (inactive),0.1 (inactive),0.135 (inactive),0.167 (inactive)
OCc1ccc(-c2cncc(Nc3cccc(Cl)c3)c2)cc1,0 (inactive),0 (inactive),0 (inactive),0.1 (inactive),0.0811 (inactive),0.152 (inactive)
Cc1ccc(-c2cc(C(=O)Nc3cccnc3)c3cc(Br)ccc3n2)cc1,2 (active),1 (inactive),0 (inactive),0.5 (active),0.667 (active),1 (active)
O=C(Nc1nnc(S)s1)c1cc(Br)ccc1Cl,0 (inactive),0 (inactive),0 (inactive),0.05 (inactive),0.027 (inactive),0.0909 (inactive)
COc1ccc2nc(C)cc(OCC(=O)Nc3ccccc3OC)c2c1,0 (inactive),0 (inactive),0 (inactive),0.2 (inactive),0.278 (inactive),0.25 (inactive)
c1ccc(Oc2ccc(-c3cc(CN4CCOCC4)[nH]n3)cc2)cc1,0 (inactive),0 (inactive),0 (inactive),0.0455 (inactive),0.05 (inactive),0.158 (inactive)
COc1cncc(-c2cncc(N3CCN(c4ccncc4)CC3)n2)c1,1 (inactive),0 (inactive),0 (inactive),0.351 (inactive),0.389 (inactive),0.688 (active)

SMILES,phenotypic severity score ([1]; 24 h),phenotypic severity score ([1]; 48 h),phenotypic severity score ([1]; 72 h),drug effect ([2]; 24 h),drug effect ([2]; 48 h),drug effect ([2]; 72 h)
COc1ccc(-c2nnc3ccc(-c4cccc(C(C)C)c4)cn23)cc1OC,0 (inactive),2 (active),0 (inactive),0.1 (inactive),0.167 (inactive),0.278 (inactive)
c1ccc(-c2[nH]c3ccccc3c2C(c2ccccn2)N2CCCC2)cc1 (stereo not given),4 (active),4 (active),4 (active),1 (active),1 (active),1 (active)
Cc1cc(Nc2ccc(C(F)(F)F)cc2)n2ccnc2n1,0 (inactive),0 (inactive),0 (inactive),0.0909 (inactive),0.15 (inactive),0.158 (inactive)
CCc1nc2ccc(C(=O)NCc3ccc4c(c3)OCO4)cn2c1N(C)Cc1cccs1,0 (inactive),0 (inactive),0 (inactive),< 0 (inactive),0.1 (inactive),0.167 (inactive)
OCCc1ccc(Nc2nccc(-c3nnc4ccccn34)n2)cc1,0 (inactive),1 (inactive),4 (active),0.2 (inactive),0.556 (active),0.562 (active)
CS(=O)(=O)Cc1nc2ccccc2oc1=O,0 (inactive),0 (inactive),0 (inactive),0.182 (inactive),0.45 (inactive),0.455 (inactive)
O=C(c1ccc(NCCO)cc1)C1C[C@H]1c1ccc(Cl)cc1 (stereo not given in full),0 (inactive),0 (inactive),0 (inactive),0.135 (inactive),0.278 (inactive),0.625 (active)
Cc1noc(C)c1C(=O)N1CCCC(c2[nH]c3c(C)cccc3c2-c2ccncc2)C1 (stereo not given),4 (active),4 (active),4 (active),0.35 (inactive),0.5 (active),0.778 (active)
O=C1Nc2ccc(Br)cc2C12NCCc1c2[nH]c2ccccc12 (stereo not given),0 (inactive),0 (inactive),0 (inactive),0.05 (inactive),0.0811 (inactive),0.167 (inactive)
c1cncc(NCc2ccc(-c3cc4ccncc4cc3OC3CCNCC3)s2)c1,3 (active),3 (active),4 (active),0.136 (inactive),0.45 (inactive),0.556 (active)
CC(=O)N(CCN(C(=O)c1ccc(F)cc1)c1ccccc1)c1ccccc1,1 (inactive),0 (inactive),0 (inactive),0.1 (inactive),0.027 (inactive),0.0909 (inactive)
COc1ccc(OC)c(NCc2ccc3nc(N)nc(N)c3c2Cl)c1,0 (inactive),2 (active),0 (inactive),< 0 (inactive),0.05 (inactive),0.278 (inactive)
CCCCc1ccc(C(=O)Nc2nccc3ccccc23)nc1,1 (inactive),0 (inactive),1 (inactive),0.1 (inactive),0.167 (inactive),0.188 (inactive)
c1ccc(C[C@@H]2CN(c3nccc(Oc4ccc(-n5ccnc5)cc4)n3)CCN2)cc1,0 (inactive),0 (inactive),0 (inactive),0.1 (inactive),0.111 (inactive),0.188 (inactive)
COC(=O)c1c(NC(=O)c2c(F)c(F)c(F)c(F)c2F)sc2c1CCCCC2,2 (active),4 (active),4 (active),1 (active),1 (active),1 (active)
CCC(Sc1nc2ccccc2o1)C(=O)Nc1nnc(C)s1 (stereo not given),0 (inactive),0 (inactive),0 (inactive),0.1 (inactive),0.111 (inactive),0.312 (inactive)
CC[C@@H]([C@H](C)O)n1ncn(-c2ccc(N3CCN(c4ccc(OC[C@@H]5CO[C@@](Cn6cncn6)(c6ccc(F)cc6F)C5)cc4)CC3)cc2)c1=O,3 (active),4 (active),4 (active),0.2 (inactive),0.243 (inactive),0.556 (active)
COc1ccc(-c2cc(NC(=O)c3ccc(F)cc3Cl)ccc2OC)cc1,0 (inactive),1 (inactive),0 (inactive),0.0909 (inactive),0.25 (inactive),0.236 (inactive)
O=C(c1ccco1)N(CCCn1ccnc1)c1nc2c(Cl)cccc2s1,0 (inactive),0 (inactive),0 (inactive),0.0909 (inactive),0.4 (inactive),0.4 (inactive)
CNC(=O)CNc1nc(-c2ccccn2)nc2scc(-c3ccccc3)c12,0 (inactive),0 (inactive),0 (inactive),0.105 (inactive),0.111 (inactive),0.125 (inactive)
Nc1ncc(Br)cc1-c1nc2cc(Cl)cnc2[nH]1,0 (inactive),0 (inactive),0 (inactive),0.1 (inactive),0.111 (inactive),0.188 (inactive)
CN(C)CCNC(=O)N1CCCN(c2ncnc3cc(-c4ccccc4)sc23)CC1,0 (inactive),0 (inactive),0 (inactive),< 0 (inactive),0.2 (inactive),0.556 (active)
